TRHR agonist: qHTS for Small Molecule Agonists and Allosteric Enhancers of Human TRH Receptor: Primary Screen for Agonists. TRHR cells, calcium flux fluo-8, FDSS agonist mode. Thyrotropin-releasing hormone receptor (Homo sapiens), P34981. AID 493084, 2011. activation, % at 2 µM. hit rate 0.18% among 360,000; note: 0% is about no effect
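TRHR-expressing cells loaded with fluo-8 calcium dye; 23 nL library compound pin-transferred, kinetic FDSS fluorescence (Ex 480/Em 530) recorded about 180 s for agonist-induced calcium release, before a 10 nM TRH EC20 addition for potentiator mode.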
TRHR enhancer: qHTS for Small Molecule Agonists and Allosteric Enhancers of Human TRH Receptor: Primary Screen for Enhancers | Thyrotropin-releasing hormone receptor (Homo sapiens), P34981 | TRHR cells, fluo-8 calcium fluorescence, EC20 TRH enhancement | enhancement, % at 2 µM | hit rate 0.66% among 360,000 | AID 493056, 2011; in the data active = enhancement above about 30%; note: 0% is about no effect
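Enhancer read-out: after compound pinning and an initial kinetic agonist-mode read, an EC20 of TRH (10 nM final) was injected and fluo-8 calcium signal (Ex 480/Em 530) followed at 1 s/cycle for 100 cycles in TRHR-expressing cells.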
D1 PAM: Potentiators of Human D1 Dopamine Receptor: qHTS | AID 504651, 2011 | HEK293 TREx D1 cells, calcium flux, dopamine EC20 potentiation | D(1A) dopamine receptor (Homo sapiens), P21728 | hit rate 0.036% among 360,000 | potentiation, % at 10 µM; in the data active = potentiation above about 30%; note: 0% is about no effect
Target sequence (P21728 whole entry, looked up): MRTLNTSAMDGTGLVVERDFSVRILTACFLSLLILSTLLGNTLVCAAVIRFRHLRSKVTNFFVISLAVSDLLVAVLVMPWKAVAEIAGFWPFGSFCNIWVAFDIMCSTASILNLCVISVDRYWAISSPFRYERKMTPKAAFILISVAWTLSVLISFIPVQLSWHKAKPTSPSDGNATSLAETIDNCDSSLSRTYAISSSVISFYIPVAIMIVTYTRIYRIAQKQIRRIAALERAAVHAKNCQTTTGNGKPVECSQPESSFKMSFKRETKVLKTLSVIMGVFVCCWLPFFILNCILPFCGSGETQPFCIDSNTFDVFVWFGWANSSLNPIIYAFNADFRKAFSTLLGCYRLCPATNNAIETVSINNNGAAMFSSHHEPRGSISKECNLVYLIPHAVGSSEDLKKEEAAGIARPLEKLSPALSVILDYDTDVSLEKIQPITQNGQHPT
D1 antagonist: Antagonist of Human D 1 Dopamine Receptor: qHTS; D(1A) dopamine receptor (Homo sapiens), P21728; HEK293 TREx D1 cells, calcium flux, dopamine EC80; stronger effect = lower value; activity change, negative = inhibition, % at 10 µM; hit rate 3.2% among 360,000; AID 504652, 2011; in the data active = activity change below about -30%; note: % is set by controls: 0 for no effect and ±100 for the full control effect
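HEK293 T-REx cells expressing inducible, force-coupled D1 receptor; no-wash Ca dye, 30–90 min RT. Cmpd → 180 s read at 1 Hz → EC80 DA → 180 s read.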
D1 ag: Allosteric Agonists of the Human D1 Dopamine Receptor: qHTS. D(1A) dopamine receptor (Homo sapiens), P21728. HEK293 T-REx D1 cells, calcium flux, agonist mode. activation, % at 2 µM. hit rate 1% among 360,000; note: 0% is about no effect
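Tetracycline-induced HEK293 TREx D1 cells, force-coupled to calcium signalling, were dye-loaded with a no-wash calcium kit. Compound was pin-added after a 10 s baseline. Fluorescence was read kinetically at 1 cycle/s for 180 s, with calcium rises flagged as agonism.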
Active calls of the source: *; nt = no result given. Most compounds without a hit are left out; they make up all but 4.7% or so of the library. Cut-off read from the data, not from the text of the source, unless noted: active = activation above about 30%; inactive = the rest.

SMILES	TRHR agonist	TRHR enhancer	D1 PAM	D1 antagonist	D1 ag
CCOCCCNc1nc2c(C)cccn2c(=O)c1/C=C1\SC(=S)N(CC(C)C)C1=O	8	16	-4	-11	30*
COc1ccc(Oc2nc3c(c(=O)n(C)c(=O)n3C)n2Cc2ccccc2Cl)cc1	0	-3	-2	-5	-1
Cn1c(SCC(=O)c2cc(Cl)c(Cl)s2)nnc1-c1ccco1	0	10	-1	-68*	-1
O=C1NC(=S)S/C1=C\c1ccc2ccccc2c1	0	-5	-2	-31*	3
Cc1ccc(-c2csc(=Nc3ccc(F)cc3)n2Cc2ccc3c(c2)OCO3)cc1C	-3	2	-2	-10	0
O=C(NN=C1C2CC3CC1CC(Cl)(C3)C2)c1ccccn1	0	0	-6	-4	-1
Cc1c(N=C2N=C(NC(=O)c3cccs3)c3ccccc32)c(=O)n(-c2ccccc2)n1C	16	-6	-5	-16	41*
CN(CC(=O)Nc1ccc(Cl)cc1)C1CCCCC1	2	-7	2	-11	6
COc1cc(CNCCSc2nnnn2C)ccc1OCc1ccc(C)cc1	0	-2	-4	-10	6
C/C(=N/NC(=O)Nc1ccccc1)c1ccc(C)cc1	0	33*	0	-13	0
COC(=O)c1ccc(N2CCc3ccccc32)c([N+](=O)[O-])c1	0	-3	3	-14	0
O=C(NCc1ccc2c(c1)OCO2)c1n[nH]c(=O)c2ccccc12	-1	-5	-1	-50*	0
COc1ccc(/C=N/NC(=O)c2nc(-c3ccccc3)n(-c3ccccc3)n2)cc1	-1	0	4	7	1
CC(=O)Nc1ccc(S(=O)(=O)N[C@@H](C)C(=O)OCC(=O)NC2CCCC2)cc1	0	-1	0	1	1
CC(=O)Nc1ccc(NC(=O)C2CC(=O)N(c3ccccc3Cl)C2)cc1 (stereo not given)	-1	6	2	-31*	14
c1ccc(COCCN2CCN(CCOCc3ccccc3)CC2)cc1	0	-7	-1	-15	-1
O=C(NCc1ccc(F)cc1)c1ccc2c(c1)nnn2C1CCCC1	-1	-2	-2	-19	11
CCOC(=O)c1cc2c(=O)n3ccccc3nc2n(C(C)C)c1=NC(=O)C(C)(C)Oc1ccc(Cl)cc1	0	2	-1	-40*	-1
COc1ccc(C(=O)COC(=O)CN2C(=O)C3C4CCC(C4)C3C2=O)cc1 (stereo not given)	2	11	nt	-19	5
Cc1nc2ccc(NC(=O)c3ccc(Br)o3)cc2s1	0	4	-4	-31*	9
Cc1ccccc1-n1ncc2c1CC(C)(C)CC2NC(=O)c1snnc1C (stereo not given)	0	-1	1	4	2
O=C(COC(=O)c1ccc(O)cc1O)Nc1ccc2ccccc2c1	0	-6	-3	-37*	5
COc1ccc(N(C(=O)Cn2nnc(-c3ccc(C)o3)n2)C(C(=O)NC2CCCC2)c2ccncc2)cc1 (stereo not given)	1	4	-2	1	5
Cc1csc(Sc2ccc([N+](=O)[O-])cc2C(=O)OCC(=O)NC2CCCC(C)C2C)n1 (stereo not given)	0	-3	3	-32*	1
O=C(Nc1ccc(N2CCOCC2)c(Cl)c1)c1ccc(Cl)cc1	0	-9	-5	-31*	14
SMILES	TRHR agonist	TRHR enhancer	D1 PAM	D1 antagonist	D1 ag
COc1ccc(CC2(CO)CCN(S(=O)(=O)c3c(C)nn(C)c3Cl)CC2)cc1	-3	3	-7	-14	13
CC1CCCN(S(=O)(=O)c2ccc(NC(=O)[C@@H]3CCCN3C(=O)c3cccs3)cc2)C1 (stereo not given in full)	0	0	4	13	0
COC(=O)c1ccc(NC(=S)N2CCN(Cc3ccccc3)CC2)cc1	0	-2	-6	-43*	17
CCOc1cccc(C2c3c(oc4ccc(F)cc4c3=O)C(=O)N2CCc2ccc(OC)cc2)c1 (stereo not given)	-1	8	-7	-30*	0
Cc1oc2c(c1C(=O)NCc1cccc(Br)c1)C1=NCCN1C=N2	-1	-3	-6	38	-1
O=S(=O)(c1ccc(F)c(F)c1F)N1CCN(C(=S)NC2CC3CCC2C3)CC1 (stereo not given)	1	13	-9	-30*	4
COc1ccc(Cn2c(NCC(C)C)nc3c2c(=O)n(C)c(=O)n3C)cc1	-1	7	0	-41*	2
CN1C/C(=C\c2ccc(N3CCOCC3)cc2)C(=O)/C(=C/c2ccc(N3CCOCC3)cc2)C1	21	-6	-4	8	46*
CCCCOC(=O)c1ccc(Nc2nc3ccccc3c3nnc(C)n23)cc1	1	-5	-4	-55*	5
CCn1c(=S)sc2c(=O)n(CC(=O)Nc3cccc(Cl)c3)c(C)nc21	1	-9	7	8	4
CC(CNC(=O)Cn1ccc2cc(S(=O)(=O)N3CCCCC3)ccc21)c1ccccc1 (stereo not given)	0	-7	-1	-10	5
O=S(=O)(c1ccc(F)cc1)N1CCN(CC(O)COCC2CCCO2)CC1 (stereo not given)	0	-7	-6	6	1
CC(C)Oc1ccc(CNC(=O)c2ccc(NC(=O)c3nsc4ccccc34)cc2)cc1	1	4	-1	-12	7
COC(=O)C1CCN(S(=O)(=O)c2cc3c4c(c2)CC(=O)N4CCC3)CC1	0	-3	-2	nt	-1
O=C(Nc1nnc(SCc2ccccc2F)s1)c1ccco1	0	2	-7	-82*	3
O=C(CCN1C(=O)c2ccccc2C1=O)N1CCOCC1	0	-10	-6	-5	4
Cc1nnc(NC(=O)c2cccc(NC(=O)C(C)C)c2)s1	0	-6	1	-9	3
Cc1[nH]c2ccccc2c1C(=O)C(=O)N1CCN(c2cccc(Cl)c2)CC1	1	3	1	-38*	4
CC(C)CCOc1ccc(NC(=O)C2OC3OC(C)(C)OC3C3OC(C)(C)OC23)cc1 (stereo not given)	0	1	4	-43*	-1
O=C(Nc1ccnn1C1CCN(Cc2cc3ccccc3[nH]2)CC1)C1CCOC1 (stereo not given)	18	-2	-9	-32*	10
COc1ccccc1S(=O)(=O)Cc1ccc(C(=O)NCc2ccc(C)cc2)o1	-1	1	-11	-23	1
CCOc1ccc(NC(=O)Cn2sc3nc(C)cc(C)c3c2=O)cc1	1	10	-3	-18	2
O=c1cc(-c2ccccc2)[nH]n1-c1nc2ccccc2s1	0	-22	-8	-36*	0
